The text below walks through data of PubChem BioAssay AID1053117 (Broad Institute, 2014).

Results with a measured potency or affinity are listed apart. Calls of active or inactive are those of the source.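 How the source made its calls: active means compounds lowering cell ATP signal with a fitted half-effect dose at most twice the top valid dose; inconclusive means flat curve with 30 to 70% signal loss, or bad fit; inactive means wrong direction, flat within 30%, or weaker than limit.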

The test in a line: viability loss in HEK293 kidney cells – cell-based, cherry-picks, set 5, cytotoxicity control, dose response (AID 1053117).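 Further: more negative means greater loss of ATP signal and more cytotoxicity.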 To be noted: HEK293T viability, CellTiter-Glo ATP luminescence, 72 h; series mostly up to 26 µM.
Turning to `O=C(CCC(=O)c1cccs1)NCc1cccnc1`, the call was inactive.

For the molecule `Cc1oc2ccc(O)cc2c1C(=O)c1ccc(Br)cc1`, the result was inactive.

For the molecule `CCOC(=O)C1=C(C)Nc2nc3ccccc3n2C1c1ccncc1` (stereo not given), the molecule was classed as inactive.

With `C[C@H]1CN([C@@H](C)CO)C(=O)c2cccc(NC(=O)Nc3ccc(C(F)(F)F)cc3)c2O[C@H]1CN(C)C(=O)Nc1cccc2ccccc12`, the outcome was inactive.

For `CCN(Cc1ccncc1)C(=O)c1ccc2c(c1)S(=O)(=O)c1ccccc1C2=O`, the molecule was classed as inactive.

As for `O=C(CC1Nc2ccccc2NC1=O)Nc1ccc2c(c1)OCO2` (stereo not given), the call was inactive.

For `N#C[C@H]1[C@@H](c2ccccc2C2=CCCCC2)[C@H](CO)N1S(=O)(=O)c1ccccc1`, the call was inactive.

In the case of `COc1ccc(-c2csc(CCn3nc(C)cc3C)n2)cc1OC`, the molecule was called inactive.

Regarding `C[C@@H]1CN([C@H](C)CO)C(=O)c2cc(-c3ccccc3)cnc2O[C@@H]1CN(C)C(=O)c1cccc(F)c1`, the molecule was classed as inactive.

On to `CCCc1cc(C(=O)OC)c(NC(=O)CCC(=O)O)s1`, for which the result was inactive.

As to `O=C(c1cccnc1)N1C[C@@H]2[C@H](c3ccccc31)[C@@H](CO)N2CC1CCCC1`, the outcome was inactive.

Turning to `Cc1ccc(S(=O)(=O)N2CC3(C)CN(S(=O)(=O)c4ccc(C)cc4)CC(C)(C2)C3=O)cc1`, the call was inactive.

For `C[C@H](O)C#Cc1ccc2c(c1)O[C@H](CN(C)C)[C@@H](C)CN([C@H](C)CO)S2(=O)=O`, the result was inactive.

Consider `COCC(=O)Nc1ccc2c(c1)C(=O)N(C)[C@H]1CC[C@H](CC(=O)NCc3ccccc3Cl)O[C@@H]1CO2`, for which the call was inactive.

Consider `COC(=O)C[C@@H]1CC[C@H]2[C@@H](COc3ccc(NC(=O)Cc4cccs4)cc3C(=O)N2C)O1`, for which the molecule was called inactive.
